# Only some compounds are listed: those with a hit (about 0.87% of all), similar ones and a draw of the others.
# IDE cell inh = human IDE inhibitors in live cells, primary screen, fluorescence polarization, HEK cells, FAbetaB substrate | inhibition, % at 5.59 µM | hit rate 0.41% among 320,000 | FAbetaB cleavage | Insulin-degrading enzyme (Homo sapiens), P14735 | AID 434962, 2010;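 active means percent inhibition above the average of all tested compounds plus 3 SD, set per screening campaign, cut at about 16% in these data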;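 further: IDE supplied by intact live HEK cells; FP after avidin binding of uncleaved biotin substrate so inhibition keeps polarization high; 0% = DMSO wells and 100% = 60 µM reference IDE inhibitor Ii1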
# TLR4-MyD88 BLA = inhibitors of TLR4-MyD88 association in cells, primary screen, cell-based, HeLa CL3-4, BLA complementation, FRET ratio; Toll-like receptor 4 (Homo sapiens) + Myeloid differentiation primary response protein …; hit rate 0.18% among 200,000; HeLa CL3-4 TLR4/MyD88 BLA complementation; inhibition, % at 8.4 µM; in the data active means inhibition above about 25%;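 further: 0% = vehicle and 100% = reference inhibitor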
# NOD2 RIPK2 PPI = NOD2-RIPK2 binding disruptors in cells, primary screen, fluorescence, CHO cells, BLA complementation. Receptor-interacting serine/threonine-protein kinase 2 (Homo sapiens), O43353. CCF4 ratio. inhibition, % at 4.98 µM. hit rate 0.38% among 360,000; in the data active means inhibition above about 21%;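 further: 0% = vehicle only and 100% = reference blocker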
# IDE act = human IDE activators in live cells, primary screen, fluorescence polarization, HEK cells, FAbeta-B substrate; Insulin-degrading enzyme (Homo sapiens), P14735; FAbeta-B cleavage; 0% vehicle, 100% cell-free pure enzyme wells; activation, % at 5.96 µM; hit rate 0.073% among 340,000; AID 493087, 2011;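 active means activation above the mean of all tested compounds plus 3 SD, set per screening campaign, cut at about 17% in these data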
# TLR9-MyD88 inh = inhibitors of TLR9-MyD88 association in cells, primary screen, cell-based, CHO, BLA complementation, fluorescence; hit rate 0.21% among 340,000; inhibition, % at 4.98 µM; CCF4 FRET ratio;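 active means inhibition above the mean over all tested compounds plus 3 SD, cut at about 21% in these data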;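 further: 0% = DMSO only wells and 100% = clavulanate BLA inhibitor control wells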
# NOD2-RIPK2 conf = NOD2-RIPK2 binding disruptors, retest, confirmation, fluorescence, CHO cells, BLA complementation, triplicate; shares compounds with NOD2 RIPK2 PPI; CCF4 FRET; inhibition, % at 4.98 µM; hit rate 70% among 1,200; AID 624370, 2012;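 active means mean inhibition across replicates above a set limit taken from the earlier primary screen, cut at about 21% in these data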;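 further: 0% = DMSO-only wells and the high end = clavulanate BLA-blocked wells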
# BLA counter = NOD2-RIPK2 counterscreen BLA reporter activity; hit rate 57% among 1,200; CHO BLA reporter, CCF4 FRET ratio; shares compounds with NOD2 RIPK2 PPI; inhibition, % at 4.98 µM;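 active means mean inhibition above the low-control mean inhibition plus three low-control SD, cut at about 11% in these data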;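 further: 0% = DMSO only wells and 100% = clavulanate high control wells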
# Numbers without * were called inactive; . = not tested or not shown.
SMILES,IDE cell inh,TLR4-MyD88 BLA,NOD2 RIPK2 PPI,IDE act,TLR9-MyD88 inh,NOD2-RIPK2 conf,BLA counter
O=C(Nc1ccncc1)c1cc(C2CCCCN2C(=O)CCCc2ccccc2)on1 (configuration not stated),.,.,4,.,.,.,.
CC(=O)Oc1ccc(-c2cc3ccccc3oc2=O)cc1,4,.,3,-1,-13,.,.
CC(=O)/C(=N\Nc1ccccc1Cl)Sc1cccc2cccnc12,10,-21,-2,3,-1,.,.
CC(C)(C)NC(=O)C(c1ccnc2ccccc12)n1c(=O)c(-c2cc3ccccc3[nH]2)nc2ccccc21 (configuration not stated),.,.,49*,.,.,46*,65*
O=C1Nc2ccccc2/C1=C\C(=O)c1ccccc1,3,.,30*,-1,1,29*,-2
CCN(CC)CCC(=O)N1C/C(=C/c2ccccc2)C(=O)/C(=C\c2ccccc2)C1,.,.,24*,0,11,47*,-1
N#Cc1c(C(F)(F)F)cc(-c2ccco2)nc1SCc1ccncc1,8,13,29*,1,18,-3,-2
CS(=O)(=O)c1ccc(S(=O)CC(=O)OCc2ccccc2)c([N+](=O)[O-])c1 (configuration not stated),.,16,25*,1,12,56*,25*
CC[C@]12c3[nH]c4ccc(OC)cc4c3CCN1C(=O)C(CC(=O)NCCc1ccccn1)C[C@@H]2C(=O)N1CCN(C(=O)C2CC2)CC1 (some centres not stated),.,.,-3,0,-4,.,.
O=C(NCc1ccccc1)C(c1ccncc1)n1c(=O)c(-c2cc3ccccc3[nH]2)nc2ccccc21 (configuration not stated),.,.,54*,.,.,51*,67*
CC[C@@H](C)[C@H](NC(=O)OC(C)(C)C)c1nnc(S(=O)(=O)Cc2cc(C)ccc2C)o1,1,11,59*,0,-2,53*,-4
COc1ccc(C(CC(=O)NCC(OC)OC)NS(=O)(=O)c2ccc(Cl)cc2)cc1 (configuration not stated),-3,-4,-3,6,7,.,.
COc1ccc(/C=C2/Sc3ccc(C(=O)NCCN4CCCCCC4)cc3NC2=O)cc1,3,.,24*,8,2,17,10
O=C(c1ccco1)N1CCN(c2ccc(Cl)cc2)CC1,-2,-4,1,-2,0,.,.
COc1ccc(C(C(=O)NCc2ccccc2)n2c(-c3ccncc3)nc3ccccc32)cc1 (configuration not stated),.,.,1,.,.,.,.
CSc1ccc(CN2CCC2(C)C(=O)Nc2cnc3ccccc3c2)cc1 (configuration not stated),.,.,4,.,.,.,.
COC(=O)C1=C(C)OC(N)=C(C#N)C1c1ccccc1F (configuration not stated),-5,10,-10,1,-6,.,.
O=C(/C=C/c1c[nH]c2ccccc12)c1ccccc1,6,22,30*,-7,12,30*,35*
COc1c(O)c(=O)n2c3ccccc3c3ccnc1c32,13,.,26*,-22,18,21,18*
COc1ccc(CC(=O)N/N=C/c2ccc(-c3cccc(C(=O)O)c3)o2)cc1OC,4,.,-1,5,-6,.,.
COc1cc2[nH]c3c(N4CCN(c5ccccn5)CC4)ncnc3c2cc1OC,15,-2,3,0,-11,.,.
Cc1ccc(Cc2c(-c3ccc(C)cc3)nc3c(Cl)cc(C(F)(F)F)cn23)cc1,.,.,-9,.,.,.,.
CCN(CC)CCN1C(=O)/C(=C\c2ccc(Cl)c([N+](=O)[O-])c2)SC1=Nc1ccc(OC)cc1,-2,.,72*,5,18,54*,-28
CCCCCCn1cc(CN2CC(N(C)CC)CS2(=O)=O)nn1 (configuration not stated),.,.,-6,.,.,.,.
O=C(c1ccccc1Cl)N(Cc1ccc(Br)cc1)N1C(=O)CCC1=O,0,-10,23*,2,-2,0,-2
SMILES,IDE cell inh,TLR4-MyD88 BLA,NOD2 RIPK2 PPI,IDE act,TLR9-MyD88 inh,NOD2-RIPK2 conf,BLA counter
CCCCn1c(=O)[nH]c2nc3cc(N)ccc3nc2c1=O,10,11,26*,3,19,31*,37*
CC(C)(C)NCC(=Cc1ccccc1)C(=O)c1ccccc1,.,.,27*,2,-2,24*,3
COc1ccc(C2=NN(c3ccc(C(=O)O)cc3)C(c3ccc(OC)c(OC)c3)C2)cc1 (configuration not stated),-5,.,25*,5,9,20,31*
COc1ccc(N=C2S/C(=C\c3ccc(Cl)c([N+](=O)[O-])c3)C(=O)N2CCN(C)C)cc1,-2,.,44*,0,11,88*,-4
COc1ccccc1C=Cc1ccnc2ccccc12,.,.,10,-1,-3,.,.
O=C(Nc1ccc2c(c1)OCCO2)C(c1ccccc1)n1c(=O)c(-c2ccco2)nc2ccccc21 (configuration not stated),.,.,5,.,.,.,.
COc1ccc2c(c1)sc1nc(-c3ccccc3)cn12,8,-5,40*,-6,-8,9,-1
CCc1sc(NC(C)=O)nc1-c1ccccc1,1,-2,1,3,-3,.,.
COc1ccc(OC)c2sc(N(CCN(C)C)C(=O)/C=C/c3cccs3)nc12,-9,.,21*,-1,-13,38*,8
CC1(C)CC(=O)C(C=Nc2ccc(C(=O)c3ccccc3)cc2N=CC2=C(O)CC(C)(C)CC2=O)=C(O)C1,6,14,27*,6,18,-3,-3
CCOC(=O)c1cc2c(N)c(C(=O)c3ccc(Br)cc3)sc2[nH]c1=O,1,1,4,-3,-7,.,.
O=C(NCc1ccccc1)C1C(c2ccc3c(c2)OCO3)=Nc2ccccc2N1C(=O)c1cccc2ccccc12 (configuration not stated),.,.,-11,.,.,.,.
COc1ccc(C(=O)Nc2cc(-c3ccc(C)cc3)no2)cc1,.,.,-18,-5,-1,.,.
CNC(=O)c1cc(C(=O)c2ccc(Cl)cc2)c(Br)[nH]1,-1,.,-3,-1,-3,.,.
O=C(Nc1ccc2c(c1)OCCO2)C(c1ccccc1)n1c(=O)c(-c2cc3ccccc3[nH]2)nc2ccccc21 (configuration not stated),.,.,48*,.,.,41*,64*
COc1ccc2c(c1OC)C(=O)OC2,-6,-7,-9,1,2,.,.
COC(=O)[C@@]12C[C@@H](CC(=O)NCC34CC5CC(CC(C5)C3)C4)C(=O)N(Cc3ccc4c(c3)OCO4)C1=CCC(C)(C)C2,.,.,2,.,.,.,.
Cc1[nH]c2ccccc2c1/C=N/NC(=O)c1cccc([N+](=O)[O-])c1,3,-8,-5,.,.,.,.
CCNC(=O)c1cc2c(c(-c3cccc(-c4ccccc4F)c3)n1)[C@H](CCO)N(C(=O)CC)C2,.,.,-1,.,.,.,.
CC(Oc1ccc(F)cc1)C(=O)Nc1cccc(S(=O)(=O)N(C)c2ccccc2)c1 (configuration not stated),.,.,3,.,-18,.,.
O=C(OCCOc1ccccc1)c1cc(S(=O)(=O)N2CCOCC2)c(Cl)cc1Cl,.,.,-15,.,1,.,.
